Test results: PubChem BioAssay AID1508600 (Functional Genomics Laboratory (NCATS/FGL), 2020)
About 3,700 (7%) of roughly 53,000 sequences were called active. Shown is part of a subset that was picked to be rich in actives. Unmarked numbers belong to inactive results.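 Rule for the calls: active = gene knockdowns whose robust z-score for IL-1 alpha signal is at least 2 or at most -2, so actives lie on both sides; inactive = the rest.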

assay: Components of the Cytosolic LPS Sensing Pathway: Gene Identification via Genome-wide siRNA Screen; settings: RAW264.7 macrophages, IL-1a HTRF, actives lie on both sides, screened at 100 nM (by protocol), cells primed 5 h with Pam3CSK4 first;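 note: robust z of the log signal after scaling to non-targeting control siRNA wells of the plate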
Summary of the method: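 Cells (RAW264.7, 1×10^4 per well) were transfected with siRNA at 100 nM and cultured 48h at 37 degrees C. Pam3CSK4 was added for 5 hours; LipidA transfection followed for 24 hour. IL-1a was then measured by HTRF.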

Sequence | z-score
GCAGAAGUGCUAUUCUUGUTT against Cnbp | 0.108
CCGCCGAUCUACUAGUGGUTT against Slc6a2 | 0.46
GCUGUGAAUUCCAAAUGCGTT against Myh4 | 3.33 (active)
GGAAACCGAAUUCCAAGGGTT against Ddx25 | 1.78
GCCUUUUCCCGUCUGGAGATT against Glis1 | 0.122
GGUCAUCAUGAGCCCAUGUTT against Olfr1341 | -1.72
GGGACAAUUCAGGAUGGAGTT against Ift88 | 0.0559
GGAACAAGAAACCACAAUGTT against Agpat1 | 0.281
CCUCAUGGAUGUUCGUAGATT against P2ry10 | 0.452
GGAACCUCUUGGACAAAGATT against Cpne5 | 2.17 (active)
GCCACAGGAUGCUAGCAAATT against Bex2 | 0.282
GGCUGUUCAAAGUGACCCUTT against Hbp1 | -3.11 (active)
GCAUGAUAUCAGUGGCAAGTT against Itga11 | -2.41 (active)
GGCACUUCUUGGACAUCAUTT against Sfxn5 | -0.019
CCCAGACAUUACAUGGCCUTT against Cldn6 | -0.935
CCAUACCAAUGAAUGCCUCTT against Fas | -1.4
GGACAGUUCUAAAAUUCCCTT against Olfr780 | -1.73
GGCCCAUAAUUAAAUGUUUTT against Stac2 | 0.438
GCAAAAGUGUAUCAUGAUGTT against Olfr1052 | -2.17 (active)
GGGAGGGAUGCAGUAAAUGTT against Acaa1a | -0.337
GGAGAAUGACUAGGUAAUCTT against A130010J15Rik | 1.27
GCAUGAAUUCAAAUUGCCATT against Adgrl4 | -0.981
GGCAGGUUUUUGAACUGGUTT against Olfr725 | 2.28 (active)
CCUCAAACUCGGUUUGAUUTT against Acp6 | -0.773
CCUGUGCUCUUAUUAUCAATT against Rpp14 | 0.693
GGAACAAAGACAUUGCUUUTT against Sf3a3 | -2.77 (active)
GGUAGUGAAUGAACUCUUUTT against Bcl2l1 | -1.41

Sequence | z-score
GCGAACUCGGGAAACAACUTT against Rnf4 | -0.0525
GCUGCAUUACAAGCCCAACTT against Zfp414 | -0.218
CCAACUAAGUGAAAUUCCATT against Aspn | -1.26
GGACAAUGCUGUGACCUCUTT against Amn | -0.949
GGUUGUUGUGACCUUCCUGTT against Bod1 | -2.65 (active)
GCCUAUACUAUAGAAUUACTT against Sgsm2 | 2.2 (active)
CCUCGGUCAGAUUCCUGAUTT against Phpt1 | 0.101
GCACUUUCCUAAUGGUCCUTT against Ifnab | 0.104
GCUGAAGACCGACUACAAGTT against Cnih1 | 0.569
CCAUGGACUUUCUCGAAGATT against Ceacam11 | 0.612
GCAGGUGGUACGCAGACUATT against Ulk1 | -0.0204
CCGUCUUCUGCUGUGGAACTT against Ctrc | 2.6 (active)
GCACAUGUCUGUGAUUCAATT against St8sia1 | -0.166
GCGGUAAGAACGUGGAACUTT against Tent5b | 0.536
GGAUCCAGACUUAAGCUUATT against Zgpat | 2.57 (active)
GGGCAAAUGUAAAAAGACUTT against Fst | 1.28
GGAGCUUUUAAGAAUGUGGTT against Ireb2 | -1.57
GGAAAAACUACUCAAGGAGTT against Evi5l | -0.0731
GCAAAAGUAGAAGAACAACTT against Ccnt1 | -0.172
CCCACCUUCCAAAAGGAUCTT against 5031434C07Rik | -0.882
GGCUGGUACUCCAUUUUAGTT against Neil2 | 0.0451
CCUGUUACCCUAUAUUUUGTT against Vmn1r82 | -1.02
GGUGCAGCACUUCAAAGUGTT against Grap | 2.41 (active)
GGAACAUAUGCAGAAUUUATT against Adgrb3 | 0.509
GGUCUUUGAGGAAAGAGGUTT against Hemk1 | -1.59
GGUGGAGACACUGAAGGUUTT against Akap1 | 0.314
GCCCAAGAAUGUGCCUUAUTT against Olfr1278 | -0.578
